# Active and inactive are the calls of the source. Unless noted, the rule behind the calls is not given here.
# Tests used:
# [1] = tested on: Wnt5a (protein binding on small-molecule microarray); assay: small molecules binding Wnt5a protein – biophysical, small-molecule microarray, 635/667 nm fluorescence, primary screen (AID 1142); details: 635 nm fluorescence, higher = more signal;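 note: fluorescence read at 667 nm with signal to noise per printed feature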
# [2] = ATP-based viability of Huh7 replicon cells – cell-based, CellTiter-Glo luminescence, basal, 48 h, cytotoxicity control for HCV replication inhibitor project, primary screen (AID 1143); details: higher = more signal, called active from +8 up or from −8 down;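 note: Huh7 hepatoma cells carrying a hepatitis C replication reporter with no stimulus; test concentration not given here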
# [3] = Pseudomonas biofilm growth suppression – PAO1 strain, BacTiter-Glo luminescence, LB-PBS, primary screen (AID 1144); details: P. aeruginosa PAO1 biofilm, 12 h, higher = more signal
# [4] = basal CRE-LacZ reporter activity in PC12 – cell-based, unstimulated, primary screen (AID 1145); details: no forskolin, luminescence, 4.5 h, higher = more signal, called active from +8 up or from −8 down
# [5] = forskolin-driven CRE-LacZ activity in PC12 – cell-based, CRE-LacZ reporter, forskolin-stimulated, primary screen (AID 1146); details: luminescence, 4.5 h, higher = more signal, called active from +8 up or from −8 down;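 note: PC12 cells with 6xCRE LacZ reporter stimulated by forskolin 10 µM; beta-galactosidase reporter signal reflecting CREB driven transcription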
# [6] = target: Streptavidin (Streptomyces avidinii) (UniProt P22629); assay: compounds binding control protein streptavidin – biophysical, small-molecule microarray, 635/667 nm fluorescence, artefact control for SMM compound annotation, primary screen (AID 1147); details: higher = more signal;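 note: signal reflects streptavidin binding to arrayed compounds as a control protein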
# [7] = probe aInhba binding on compound microarray – biochemical, small-molecule microarray, 635/667 nm fluorescence, primary screen (AID 1148); details: higher = more signal;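 note: score merges 667nm spot fluorescence with signal-to-noise for antibody binding to printed compounds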
# Torsin-1A (Homo sapiens) [8] = target: Torsin-1A (Homo sapiens) (UniProt O14656); assay: TOR1A wild-type binding on microarray – cell lysate, small-molecule microarray, lysate, 635/667 nm, primary screen (AID 1149); details: COS7 hTOR1A-WT lysate, 635 nm fluorescence, higher = more signal
# Torsin-1A (Homo sapiens) [9] = target: Torsin-1A (Homo sapiens) (UniProt O14656); assay: torsin A mutant lysate binding on microarrays – cell lysate, small-molecule microarray, COS7 lysate, 635/667 nm fluorescence, primary screen (AID 1150); details: COS7 hTOR1A mutant lysate, 635 nm fluorescence, higher = more signal;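 note: score pools 667 nm emission and signal to noise measuring lysate protein binding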
# [10] = tested on: Sonic hedgehog protein (Shh); assay: Sonic hedgehog microarray binding compounds – biochemical, small-molecule microarray, 635/667 nm fluorescence, primary screen (AID 1151); details: 635 nm fluorescence, higher = more signal;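 note: Shh protein binding to compounds spotted on small-molecule microarray slides; score combines spot fluorescence intensity with signal-to-noise across triplicate slides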
# Sequence of Streptavidin (Streptomyces avidinii) (P22629 whole entry, looked up): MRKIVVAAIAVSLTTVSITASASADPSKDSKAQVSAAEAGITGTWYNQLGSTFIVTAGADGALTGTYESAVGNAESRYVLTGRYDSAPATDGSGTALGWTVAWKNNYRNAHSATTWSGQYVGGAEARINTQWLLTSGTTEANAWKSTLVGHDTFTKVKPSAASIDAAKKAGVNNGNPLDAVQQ
# Sequence of Torsin-1A (Homo sapiens) (O14656 whole entry, looked up): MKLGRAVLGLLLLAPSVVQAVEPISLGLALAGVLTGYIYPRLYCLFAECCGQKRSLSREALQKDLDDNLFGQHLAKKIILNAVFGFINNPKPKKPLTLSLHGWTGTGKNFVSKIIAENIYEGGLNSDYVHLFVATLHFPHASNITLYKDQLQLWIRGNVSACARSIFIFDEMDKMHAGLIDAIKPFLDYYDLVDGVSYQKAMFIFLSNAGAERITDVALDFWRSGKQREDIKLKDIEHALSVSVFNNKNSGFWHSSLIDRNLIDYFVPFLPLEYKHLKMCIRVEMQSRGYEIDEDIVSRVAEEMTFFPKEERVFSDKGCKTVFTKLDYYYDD
Structure (SMILES),composite z-score [1],z-score [2],z-score [3],z-score [4],z-score [5],composite z-score [6],composite z-score [7],composite z-score (Torsin-1A (Homo sapiens) [8]),composite z-score (Torsin-1A (Homo sapiens) [9]),composite z-score [10]
Cc1ccc(S(=O)(=O)OC[C@H]2CN3[C@H](c4ccc(Br)cc4)[C@@H](C)CC[C@H]3C(=O)O2)cc1,0.114,-1.25 (inactive),-1.43 (inactive),2.01 (inactive),0.535 (inactive),0.487,-0.128,0.782,0.44,0.362
CC(C)CON=C1C[C@@H](O)[C@@H](O)[C@@H]2[C@@H]3C(=O)N(c4cccc(Oc5ccccc5)c4)C(=O)[C@@H]3CC[C@@H]12,0.0462,-1.26 (inactive),0.272 (inactive),-0.11 (inactive),0.0421 (inactive),0.977,-0.016,0.486,0.181,1.7
CCOC(=O)[C@H](Cc1ccccc1)NC(=O)CCC1CC(OC(=O)NCc2cccc3ccccc23)CC2(CCCC(COC(=O)NCc3cccc(C(F)(F)F)c3)O2)O1 (stereo not given in full),-0.0693,-0.816 (inactive),-0.641 (inactive),4.81 (inactive),-0.0734 (inactive),0.339,-0.0375,-0.347,-0.385,0.0624
CC(C)CON=C1C[C@@H](O)[C@@H](O)[C@@H]2[C@@H]3C(=O)N(C(C)(C)C)C(=O)[C@@H]3CC[C@H]12,-0.147,0.419 (inactive),-0.208 (inactive),-0.116 (inactive),0.366 (inactive),-0.312,-0.125,0.324,0.329,-0.739
C=CC[C@@H]1C=C[C@H](ON=C(C)CCC(=O)OC[C@H]2O[C@H](c3ccccc3)C=C[C@@H]2Oc2ccc(OC)cc2)[C@@H](CO)O1,-0.278,-1.08 (inactive),-0.743 (inactive),-0.24 (inactive),-0.24 (inactive),-0.586,-0.128,-0.957,-0.587,-0.317
O=C1CCCC=C1C(O)CCCCBr (stereo not given),0.0756,-3.99 (inactive),-0.548 (inactive),1.37 (inactive),27 (active),1.51,-0.0523,0.201,0.686,0.333
O=C(NN=C1C[C@@H](O)[C@@H](O)[C@@H]2[C@@H]3C(=O)N(Cc4ccccc4)C(=O)[C@@H]3CC[C@@H]12)OCc1ccccc1,-0.0896,-0.381 (inactive),-0.526 (inactive),0.248 (inactive),0.121 (inactive),-0.418,-0.239,0.815,0.819,-0.0067
CC(C)(C)N1C(=O)[C@H]2[C@H]3[C@H](O)[C@H](O)CC(=O)[C@@H]3CC[C@H]2C1=O,-0.0326,-1.07 (inactive),-0.25 (inactive),-0.93 (inactive),-0.785 (inactive),0.179,-0.109,0.236,0.261,0.525
CCCNC(=O)OC[C@H]1O[C@H](c2ccccc2)C=C[C@@H]1Oc1ccc(OC)cc1,-0.0663,-0.234 (inactive),0.404 (inactive),0.735 (inactive),-0.353 (inactive),1.48,-0.0719,-0.131,0.144,0.0199
O=C1[C@H]2[C@H]3[C@H](O)[C@H](O)CC(=NO[C@@H]4O[C@H](CO)[C@@H](O)[C@H](O)[C@H]4O)[C@H]3CC[C@H]2C(=O)N1c1cccc(Oc2ccccc2)c1,0.162,-0.31 (inactive),0.257 (inactive),-0.838 (inactive),-0.462 (inactive),0.528,-0.0846,0.625,0.367,1.09
CCOC(=O)[C@H](CC(C)C)NC(=O)CCC1CC(OC(=O)NCc2cccc3ccccc23)CC2(CCCC(COC(=O)NCc3ccncc3)O2)O1 (stereo not given in full),-0.0656,-0.905 (inactive),-0.243 (inactive),0.562 (inactive),0.633 (inactive),0.629,0.0074,0.126,0.565,1.25
CCN1C(=O)[C@H]2[C@H]3[C@H](O)[C@H](O)CC(=O)[C@@H]3CC[C@H]2C1=O,0.0774,0.213 (inactive),-0.402 (inactive),-0.293 (inactive),-0.69 (inactive),0.253,-0.0719,-0.109,0.344,0.694
COC(=O)[C@@H]1CC[C@H](C)[C@@H](c2ccc(C)cc2)N1C(=O)c1ccc(C=NO[C@@H](C)c2cn([C@H](CO)Cc3ccccc3)nn2)cc1,0.408,-2.15 (inactive),0.476 (inactive),5.32 (inactive),-0.216 (inactive),0.279,-0.024,0.243,0.634,0.738
C#CCCCON=C1C[C@@H](O)[C@@H](O)[C@@H]2[C@@H]3C(=O)N(Cc4ccccc4)C(=O)[C@@H]3CC[C@@H]12,0.087,-0.0439 (inactive),0.943 (inactive),-0.476 (inactive),0.174 (inactive),-0.382,-0.0675,0.103,0.0159,-0.523
COC(=O)CC=C[C@@H](C)[C@@H](C=NOC[C@@H](O)[C@H]1O[C@@H]2OC(C)(C)O[C@@H]2[C@H]1O)NS(=O)(=O)c1ccc(C)cc1,0.242,0.0198 (inactive),0.603 (inactive),-0.245 (inactive),0.285 (inactive),-0.0169,0.163,0.92,0.387,0.288
COC(=O)CC=C[C@@H](C)[C@@H](C=NOC(C)CN1CCCc2nc(C)c(C)cc21)OC (stereo not given in full),0.17,0.431 (inactive),0.764 (inactive),-0.64 (inactive),0.632 (inactive),1.21,0.098,0.254,0.0852,0.655
O=C(NN=C1C[C@@H](O)[C@@H](O)[C@@H]2[C@@H]3C(=O)N(C4CCCCC4)C(=O)[C@@H]3CC[C@@H]12)OCc1ccccc1,-0.03,0.0845 (inactive),1.15 (inactive),1.79 (inactive),0.0171 (inactive),-0.225,-0.384,0.205,-0.0666,-0.364
CC(C)=CCCC(C)=CCON=C1C[C@@H](O)[C@@H](O)[C@@H]2[C@@H]3C(=O)N(c4cccc(Oc5ccccc5)c4)C(=O)[C@@H]3CC[C@@H]12,-0.102,-4.07 (inactive),-0.375 (inactive),2.51 (inactive),0.557 (inactive),0.217,-0.128,-0.38,0.0864,0.402
CO[C@@H]1COC(=O)CC=C[C@@H](C)[C@H](OC)COC(=O)[C@@H](C)COC(=O)CC=C[C@H]1C,-0.451,-0.128 (inactive),0.416 (inactive),0.518 (inactive),-0.14 (inactive),0.0524,-0.266,1.4,0.381,1.68
CCOC(=O)[C@H](Cc1ccccc1)NC(=O)CCC1CC(OC(=O)NCc2cccc3ccccc23)CC2(CCCC(COC(=O)NCCC(C)C)O2)O1 (stereo not given in full),-0.0404,0.0896 (inactive),-0.863 (inactive),-0.525 (inactive),0.214 (inactive),1.8,-0.231,1.5,-0.359,-0.226
Cc1ccc(S(=O)(=O)N[C@@H]2COC(=O)[C@@H](C)COC(=O)CC=C[C@H]2C)cc1,-0.278,0.215 (inactive),-0.736 (inactive),-0.116 (inactive),-0.549 (inactive),0.095,0.0633,0.399,0.366,0.472
CC(C)(C)N1C(=O)[C@H]2[C@H]3[C@H](O)C=CC(=O)[C@@H]3CC[C@H]2C1=O,0.307,0.536 (inactive),0.0768 (inactive),1.06 (inactive),-0.0003 (inactive),0.4,-0.128,0.281,0.252,0.521
CCOC(=O)NN=C1C[C@@H](O)[C@@H](O)[C@@H]2[C@@H]3C(=O)N(c4ccc(F)cc4F)C(=O)[C@@H]3CC[C@@H]12,0.0054,0.176 (inactive),0.449 (inactive),-0.0211 (inactive),0.34 (inactive),0.309,-0.016,0.308,0.12,0.219
COC(=O)CC=C[C@@H](C)[C@@H](C=NO[C@@H](C)c1cc(-c2c(C)cc(C)cc2C)no1)NS(=O)(=O)c1ccc(C)cc1,-0.475,-2.83 (inactive),0.054 (inactive),4.2 (inactive),0.0267 (inactive),-0.195,-0.261,-1.05,-1.32,-1.63
CO[C@H]1COC(=O)[C@@H]2CCCN2C(=O)CC=C[C@@H](C)[C@H](OC)COC(=O)[C@@H](OCc2ccccc2)C=C[C@@H]1C,-0.0628,-3.36 (inactive),-0.576 (inactive),1.15 (inactive),-0.166 (inactive),-0.0601,-0.407,1.32,0.855,1.89
COC(=O)CC=C[C@@H](C)[C@H](OCc1cccc(-c2ccccc2)c1)C1CCCCC1,-0.106,-0.44 (inactive),0.125 (inactive),0.68 (inactive),-0.198 (inactive),1.85,-0.176,0.439,-0.17,0.412

# Reference: PubChem BioAssay
